Screening results (PubChem BioAssay)
FBA Mtb inh = inhibitors of M. tuberculosis fructose-bisphosphate aldolase. 2.3% of 360,000 active. P9WQA3. inhibition, % at 1 µM. purified M. tuberculosis FBA, fluorescence read-out;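 further: 0% = vehicle and 100% = reference inhibitor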
Mtb UGM inh = Mtb UDP-galactopyranose mutase inhibition; P9WIQ1; purified UGM, fluorescence polarization probe displacement; inhibition, % at 10 µM; 0.06% of 320,000 active; AID 504406; in the data active means inhibition above about 10%, passing the limit was not always enough
Target sequence (P9WIQ1 whole entry, looked up): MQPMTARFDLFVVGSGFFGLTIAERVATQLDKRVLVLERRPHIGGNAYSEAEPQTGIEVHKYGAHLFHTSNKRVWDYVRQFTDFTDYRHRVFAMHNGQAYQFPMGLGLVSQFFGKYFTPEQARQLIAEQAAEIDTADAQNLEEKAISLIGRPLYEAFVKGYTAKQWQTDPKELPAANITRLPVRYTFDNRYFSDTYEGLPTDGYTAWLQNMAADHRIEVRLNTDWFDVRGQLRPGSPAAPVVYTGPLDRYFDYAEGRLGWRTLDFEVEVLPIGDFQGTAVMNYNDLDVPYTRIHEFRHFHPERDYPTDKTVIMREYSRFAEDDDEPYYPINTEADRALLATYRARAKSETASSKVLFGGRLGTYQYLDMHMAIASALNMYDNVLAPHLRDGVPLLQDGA
GDH-TPI counter-1 = GDH-TPI coupled enzyme inhibition counter-screen; GDH-TPI coupled enzyme counterscreen, NADH absorbance; inhibition, % at 4.8 µM; 1.2% of 360,000 active; AID 588335; in the data active means inhibition above about 30%;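 further: 0% = DMSO wells and 100% = wells lacking the enzyme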
Rv3671c inh = Rv3671c (M. tuberculosis) protease inhibition; P9WHR9; inhibition, % at 5.96 µM; 0.048% of 320,000 active; in the data active means inhibition above about 38%;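 further: extracellular domain of Rv3671c used as enzyme; 0% = enzyme with DMSO and 100% = no enzyme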
Mtb FBA confirm = Mtb FBA inhibition, confirmed; shares compounds with FBA Mtb inh; inhibition, % at 1 µM; purified M. tuberculosis FBA, fluorescence read-out; 78% of 5,600 active;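 further: 0% = vehicle wells and 100% = reference inhibitor wells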
GDH-TPI counter-2 = counter-screen for M. tuberculosis FBA inhibitors: GDH-TPI coupled enzyme inhibition; shares compounds with FBA Mtb inh; GDH-TPI coupled enzyme counterscreen, fluorescence; inhibition, % at 1 µM; 81% of 5,600 active; in the data active means inhibition above about 10%
GDH-TPI dose = GDH-TPI dose response counter-screen for Mtb FBA; shares compounds with FBA Mtb inh; GDH-TPI coupled enzyme assay, fluorescence, artifact counterscreen; IC50, µM; 79% of 170 active; AID 652145; call rule not given here
Starred values were filed as active, the others as inactive; . = not tested or not shown; + = active, no number; ! = not active in a repeat. In the library only some 3.5% were active in any assay of this set; here they are far more common. Unless noted, no stated cut-off is given here; in the data, active means inhibition above about 27%; inactive means the rest.

SMILES	FBA Mtb inh	Mtb UGM inh	GDH-TPI counter-1	Rv3671c inh	Mtb FBA confirm	GDH-TPI counter-2	others
O=C(Oc1ccc2c3c(c(=O)oc2c1)CCCC3)c1cccs1	82*	0	7	-7	+	+
C[C@H](O)[C@@H]1C(=O)N2CCc3c([nH]c4ccccc34)[C@@H]2C[C@@H]1N(C)S(=O)(=O)c1ccccc1	72*	.	11	.	+	+
C[C@@H]1CN([C@@H](C)CO)C(=O)CCCn2cc(nn2)CO[C@H]1CN(C)S(=O)(=O)c1ccccc1F	-1	.	2	.	.	.
Cc1ccc(Oc2ccc(OCC(=O)NC(C)C(=O)O)cc2)cc1 (stereo unspecified)	-2	0	6	-2	.	.
O=c1ccc2ccc(OCCOc3cccc(Cl)c3)cc2o1	49*	-4	11	-5	173*	157*
CCC(CC)N1CCN(C(=O)c2cc(OC)c(OC)c(OC)c2)CC1	3	0	4	4	.	.
O=c1c2cc(N3CCOCC3)ccc2[nH]c(=S)n1CCCN1CCCC1	5	-1	27	-6	.	.
CCS(=O)(=O)Nc1c(C(=O)O)[nH]c2ccccc12	46*	0	-3	8	76*	63*
CCc1cc(=O)oc2cc(OCC(=O)NCCCN3CCCC3=O)c(Cl)cc12	8	-1	7	-3	.	.
CC(=O)OC1CC2(C)/C(=N\O)CCC2C2CCc3cc(O)ccc3C12 (stereo unspecified)	-3	-1	-2	.	.	.
COc1ccccc1-c1cc2ccccc2[nH]1	90*	0	12	4	49*	27*
COc1ccc(C2Nc3ccccc3C(=O)N2Cc2ccccc2)cc1 (stereo unspecified)	39*	-2	4	3	167*	135*
COc1cc(OC)c(Cl)cc1N	45*	1	-2	-1	67*	51*
COc1ccc(CNC(=S)Nc2ccc3nc(N4CCOCC4)cc(C)c3c2)cc1	31*	2	16	8	33*	28*
C/C=C(/C)C(=O)O[C@@H]1Cc2c(ccc3ccc(=O)oc23)OC1(C)C	45*	3	15	2	68*	42*
COc1ccc2cc3c(N)nn(C(=O)c4cccc(F)c4)c3nc2c1	-2	0	7	-15	.	.
COc1ccc2nc(/C=N/NC(=O)[C@H](CCSC)NC(=O)OC(C)(C)C)ccc2c1	60*	-3	32*	9	53*	56*
CCC(CO)NC(=O)C1C=C2c3cccc4[nH]cc(c34)CC2N(C)C1 (stereo unspecified)	83*	2	10	-1	+	+
CN(C)/C=N/c1nc2nccc(-c3cccc(Cl)c3)n2n1	34*	-3	1	7	10	-5	GDH-TPI dose=2.2*
Cc1c(CCC(=O)NCC(=O)NCC(=O)O)c(=O)oc2cc3oc4c(c3cc12)CCCC4	35*	-1	21	12	-3	-4
CC1(C(=O)Nc2ccc3ccccc3c2)CCC(=O)N1CCc1c[nH]c2ccccc12 (stereo unspecified)	1	.	.	.	.	.
COc1ccc(C(=O)Nc2ccccc2C(=O)NCc2cccnc2)cc1	-1	0	-1	-3	.	.
CCC(C)NC(=O)CCC(=O)Nc1ccc2nc(N3CCOCC3)cc(C)c2c1 (stereo unspecified)	77*	-5	22	0	3	-3
C[C@@H]1CCCCO[C@H](CN(C)C(=O)C2CCCCC2)[C@@H](C)CN([C@H](C)CO)C(=O)c2cc(N(C)C)ccc2O1	-3	.	3	.	.	.
C[N+]1(CC(=O)OCCCc2ccccc2)CCCCC1	30*	-2	-3	7	60*	42*
SMILES	FBA Mtb inh	Mtb UGM inh	GDH-TPI counter-1	Rv3671c inh	Mtb FBA confirm	GDH-TPI counter-2	others
CN(C)S(=O)(=O)c1cccc(NC(=O)COC(=O)CNC(=O)c2ccccc2F)c1	-1	3	14	3	.	.
C#CCn1c(-c2cccs2)nc2ccccc21	68*	0	10	-2	61*	39*
NC(=O)c1ccc2c(=O)n3c(-c4cc(Cl)c(N)c(Cl)c4)csc3nc2c1	3	-2	11	-14	.	.
Cc1cc(OC(C)C(=O)NCC(O)c2ccccc2)c2c(C)cc(=O)oc2c1 (stereo unspecified)	71*	1	11	0	111*	98*
N#C/C(=N\Nc1ccc(F)cc1)C(=O)C1CC1	37*	0	13	6	63*	59*
COc1ccc(Nc2oc(-c3cccs3)nc2C#N)cc1	10	3	16	-5	.	.
Cc1ccc2c(c1)sc1nc(=O)ccn12	7	-3	8	-2	.	.
CS(=O)(=O)Nc1ccccc1C(=O)NC1CC2CCC1C2 (stereo unspecified)	37*	1	4	-2	65*	49*
CC1Oc2ccc(C#N)cc2N(Cc2ccccc2OC(F)(F)F)C1=O (stereo unspecified)	-2	.	10	.	.	.
CN(C)c1ccc(-c2nc3cc(N)ccc3o2)cc1	36*	2	49*	.	70*	55*
CCc1cccc(Nc2c([N+](=O)[O-])cc(C(=O)N3CC(=O)Nc4ccccc43)cc2[N+](=O)[O-])c1	111*	3	16	2	145*	103*
CS(=O)(=O)N1N=C(c2ccco2)CC1c1ccc(Cl)cc1Cl (stereo unspecified)	-3	-2	-12	9	.	.
CC(=O)C1=CN(Cc2ccccc2)CCC1=O	1	.	6	.	.	.
O=C(NCCCCO)c1ccc2c3c(cccc13)CC2	64*	-1	7	4	-2	-3
O=C(NC1=NCCS1)c1cc(-c2cccs2)nc2ccccc12	44*	-1	17	-10	87*	63*
COc1cc(/C=C2\C(=O)ON=C2c2ccccc2)cc(Cl)c1O	-3	3	7	-12	.	.
O=C(Nc1ccccc1)c1ccccc1NC(=O)c1ccccc1[N+](=O)[O-]	3	1	3	0	.	.
CCc1ccc2[nH]c3nc(C)cc(C)c3c(=O)c2c1	75*	-1	3	-9	75*	59*
CC(=O)Oc1ccccc1C(=O)Oc1ccccc1C(=O)O	9	-1	18	2	.	.
COC(=O)c1cc(C)sc1NC(=O)CSc1ncccn1	2	3	4	-2	.	.
CCOC(=O)C1(CCCc2ccccc2)CCN(CC(O)CO)CC1 (stereo unspecified)	-3	1	2	-6	.	.
O=C(c1ccco1)N(Cc1cc2ccccc2[nH]c1=O)CC1CCCO1 (stereo unspecified)	2	1	3	-7	.	.
N#Cc1c2ccccc2nc2ccccc12	28*	-7	-2	1	182*	117*
CC(C)(C)c1ccc(-n2nc(C#N)c(Cl)cc2=O)cc1	4	.	8	.	.	.
CCOc1ccc(-c2nnc(-c3ccc(OC)cc3)o2)cc1	9	0	9	1	.	.
COc1ccc(CCn2c(=N)c(C(=O)NCCN3CCOCC3)cc3c(=O)n4ccccc4nc32)cc1OC	-2	0	5	-1	.	.
CCOC(=O)c1c(C)[nH]c(C(=O)COC(=O)c2oc3ccc(OC)cc3c2C)c1C	7	1	-1	-2	.	.
